Reference: PubChem BioAssay AID434939 (The Scripps Research Institute Molecular Screening Center, 2010)
Among all 2,300 compounds or so, about 2,000 (87%) were called active. Rule as the data show it: active = activation above about 11%; inactive = the rest. So high a share suggests a set chosen from earlier hits. The list is a sample of the results.

molecular target: Nuclear receptor subfamily 1 group I member 2 (Homo sapiens) (UniProt O75469); experiment: activation of PXR luciferase reporter – cell-based, luciferase luminescence, counter-screen for AHR activator project (AID 434939); conditions: at 11.6 µM, stronger effect = higher value;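 also: human hepatoma DPX-2 cells expressing full-length human PXR; 0% = DMSO and 100% = reference agonist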
Sequence (O75469 whole entry, looked up): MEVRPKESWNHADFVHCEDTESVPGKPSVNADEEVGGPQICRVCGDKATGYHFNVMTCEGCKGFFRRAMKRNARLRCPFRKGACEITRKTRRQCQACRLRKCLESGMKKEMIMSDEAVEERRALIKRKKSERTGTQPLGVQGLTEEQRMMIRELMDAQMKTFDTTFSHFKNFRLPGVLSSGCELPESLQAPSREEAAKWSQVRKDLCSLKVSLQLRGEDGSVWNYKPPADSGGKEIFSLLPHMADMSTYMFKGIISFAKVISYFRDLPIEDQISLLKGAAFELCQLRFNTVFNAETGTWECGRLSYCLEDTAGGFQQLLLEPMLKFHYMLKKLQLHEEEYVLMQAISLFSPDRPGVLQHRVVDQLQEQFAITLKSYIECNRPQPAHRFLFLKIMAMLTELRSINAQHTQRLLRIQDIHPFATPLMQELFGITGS

SMILES | activation
O=C(Nc1ccc(C(F)(F)F)cc1)c1cccc(-n2cnnn2)c1 | 16.3% (active)
COc1cc2ccccc2cc1C(=O)Nc1ccc(N2CCOCC2)cc1 | 30.4% (active)
Cc1cccc(NC(=O)Nc2ccc3c(c2)OCO3)n1 | 46.3% (active)
Cc1c(C(=O)NCC(c2ccco2)N2CCCC2)oc2ccc(Cl)cc12 (stereo unspecified) | 56.2% (active)
c1cnc(N2CCN(c3ccc4ccccc4n3)CC2)nc1 | 36.7% (active)
COc1cccc(OC)c1C(=O)Nc1ccc(N2CCCCC2)cc1 | 53.1% (active)
O=C(Nc1ccc(Cl)cn1)c1cnn2cccnc12 | 35.9% (active)
O=C(Nc1cc(S(=O)(=O)Nc2ccc(Cl)cc2)ccc1O)c1ccc(F)cc1F | 38.8% (active)
Cn1cc(Cl)c(C(=O)NNC(=S)Nc2cccc(Cl)c2)n1 | 22.8% (active)
COc1ccc2nc(Nc3nc(-c4ccncc4)cs3)sc2c1 | 38.6% (active)
O=C(N/N=C/c1c[nH]c2ccccc12)c1cc2ccccc2o1 | 7.59% (inactive)
Cc1cccc(Nc2nc(-c3ccccc3)cs2)n1 | 25.5% (active)
CCn1c(NC(=O)c2nn(C)cc2Br)nc2ccccc21 | 22.6% (active)
COc1ccc(C(=O)Nc2ccccc2C(=O)N/N=C/c2ccccc2OC)cc1 | 28% (active)
CCCCC(=O)Nc1ccc(C(=O)Nc2cc(C(F)(F)F)ccc2Cl)cc1 | 15.4% (active)
Cc1cc(O)c(C(=O)/C=C/c2c(F)c(F)c(F)c(F)c2F)c(=O)o1 | 23.8% (active)
CCOC(=O)c1ccc2[nH]c3c(c2c1)CCCC3NC=O (stereo unspecified) | 5.7% (inactive)
CCn1c2ccccc2c2cc(NC(=O)C/C(C)=N/NC(=O)c3ccccc3N)ccc21 | 45.7% (active)
CN(C)S(=O)(=O)Oc1ccccc1C(=O)Nc1ccccc1Cl | 82.8% (active)
Cc1ccc(NC(=O)Nc2cccnc2)cc1 | 19.7% (active)
COc1cccc(-c2nc3cc(C)ccc3o2)c1 | 31.3% (active)
Cc1ccnc(-n2sc3ccccc3c2=O)n1 | 25.7% (active)
Brc1ccc(-c2noc(-c3ccccc3)n2)o1 | 20.2% (active)
COc1ccccc1N1CCN(C(=O)c2cc3c(-c4ccc(Cl)cc4)nn(C)c3s2)CC1 | 39.5% (active)
Brc1ccc(C2=CC(c3ccco3)n3ncnc3N2)cc1 (stereo unspecified) | 15% (active)
Cn1c(SCC(=O)c2ccccc2)ncc(C(=O)Nc2ccc(F)cc2)c1=O | 13.1% (active)

SMILES | activation
O=C(Nn1c(-c2ccc(Cl)cc2)nc2ccccc2c1=O)c1cccnc1Cl | 14.3% (active)
O=C(CC1Nc2ccccc2NC1=O)Nc1ccccc1 (stereo unspecified) | 26.3% (active)
COc1ccc(NC(=O)c2ccco2)cc1NC(=O)c1ccc(C#N)cc1F | 14.9% (active)
Cc1nn2c3cc(N4CCOCC4)ccc3nc2c2ccccc12 | 63.2% (active)
Cc1nn(Cc2ccc(Cl)cc2)c(Cl)c1/C=N/NC(=O)c1cccnc1 | 39.9% (active)
NNc1nc2c(Cl)cccc2s1 | 8.29% (inactive)
COc1ccc(Nc2nnc(C)c3ccccc23)cc1 | 73.7% (active)
Cc1nc2sc(C(=O)c3ccccc3)c(N)c2c2c1CCCC2 | 69.6% (active)
C=CCOc1c(Br)cc(/C=N\n2nnnc2N)cc1OC | 78.1% (active)
Cc1cc(N2CCOCC2)nc(-c2ccc(Br)cc2)n1 | 43.3% (active)
O=C(Nc1ccc(-c2csc(Nc3cccc(C(F)(F)F)c3)n2)cc1)c1cccc(C(F)(F)F)c1 | 5.47% (inactive)
COc1ccccc1NC(=O)C1=C(C)NC2=C(C(=O)CCC2)C1c1ccc(C)o1 (stereo unspecified) | 111% (active)
CC(C(=O)N=Nc1c(O)n(C)c2ccc(Br)cc12)n1cnc2ccccc2c1=O (stereo unspecified) | 60% (active)
CSc1ncccc1C(=O)Nc1nc2ccc(F)cc2s1 | 11.7% (active)
Brc1ccc(C2CC(c3ccccc3)=Nc3ccccc3N2)cc1 (stereo unspecified) | 39.7% (active)
Nc1[nH][nH]c(=O)c1N=Nc1ccc2c(c1)OCO2 | 11.2% (active)
CC(C)C(=O)Nc1c(C(=O)c2ccc(F)cc2)oc2ccccc12 | 25.4% (active)
O=C(Nc1ccc(OC(F)(F)F)cc1)c1ccc2c(c1)no[n+]2[O-] | 0.82% (inactive)
COc1cc(/C=N/N=C(\N)c2nonc2N)cc(OC)c1OC | 14.7% (active)
CC(C)n1cnc2c(Nc3cccc(Cl)c3)nc(N(CCO)CCCO)nc21 | 255% (active)
COc1ccccc1Nc1ncnc2c1oc1ccccc12 | 21.1% (active)
CCOC(=O)N1CCN(C(=O)c2cc3c(-c4ccc(Cl)cc4)nn(C)c3s2)CC1 | 48.9% (active)
O=C(CSc1cccc2cccnc12)N/N=C/c1cccnc1 | 10.2% (active)
N#C/C(=C(/O)COc1cccc2ccccc12)c1nc2ccccc2[nH]1 | 29.3% (active)
S=c1nc2ccccc2c2nc(-c3cccnc3)[nH]n12 | 24.9% (active)
CC(=O)Nc1ccc(-c2nc3ccccc3o2)cc1 | 10.9% (active)

SMILES | activation
COc1cccc(-n2c(SCC(=O)NC3CCCCC3)nc3n[nH]c(C)c3c2=N)c1 | 160% (active)
CNC(=O)c1ccc2nc(NC(C)=O)sc2c1 | 9.52% (inactive)
C(=N\Nc1ccc2ccccc2n1)/c1ccc2c(c1)OCO2 | -10.5% (inactive)
C/C(=N/NC(=S)Nc1ccccc1)c1ccc2c(c1)OCO2 | 76.5% (active)
Cc1nnc(NC(=O)/C=C/c2ccco2)s1 | 36.6% (active)
NC(=O)Nc1ccccc1C(=O)NCCc1ccccc1 | 18.7% (active)
CCC(C)NCC(=O)Nc1ccc([N+](=O)[O-])cc1C(=O)Nc1ccccc1F (stereo unspecified) | 40.5% (active)
COc1cc(CNCc2ccc3c(c2)OCO3)c([N+](=O)[O-])cc1OC | 36.7% (active)
Cc1ccc(Cl)cc1NC(=O)C1CCCN(c2cnccn2)C1 (stereo unspecified) | 41.2% (active)
Cc1csc(NC(=S)Nc2cccc(Cl)c2)n1 | 21.6% (active)
CCn1ccnc1CN(C)Cc1nc(-c2ccc3c(c2)OCO3)no1 | 37.5% (active)
COc1cc(NC(=O)c2ccc(-c3csc(C)n3)cc2)c(OC)cc1Cl | 20.9% (active)
CCN(CC)C(=O)Oc1ccc(Br)cc1C(=O)Nc1ccc(F)c(Cl)c1 | 176% (active)
Cn1nc(-c2ccc(Cl)cc2)c2cc(C(=O)NCc3ccco3)sc21 | 26.7% (active)
C/C(CC1CC(C)(C)OC1=O)=N/Nc1nc(-c2ccccc2)cs1 (stereo unspecified) | 189% (active)
C/C(=N\NC(=O)CNc1cccc2ccccc12)c1ccc(Br)s1 | 13.8% (active)
Cc1ccnc(NC(=O)c2ccc(Cl)c([N+](=O)[O-])c2)c1 | 42.9% (active)
C=CCNC(=O)CSc1nc2sc(C)c(C)c2c(=O)[nH]1 | 16.4% (active)
Cc1cccc(NC(=O)c2ccc3ccccc3n2)n1 | 20.3% (active)
CCSc1ccccc1C(=O)Nc1ccc2c(c1)OCO2 | 143% (active)
O=C(NCCCn1ccnc1)c1cc(-c2ccccc2)on1 | 41.3% (active)
CCc1nc(Nc2ccc3nccnc3c2)c2oc3ccccc3c2n1 | 45% (active)
COc1ccc(C2NC(=O)c3ccccc3N2)cc1 (stereo unspecified) | 6.29% (inactive)
Cc1noc(C)c1/C=N/Nc1ccc2ccccc2n1 | 25.9% (active)
O=C(CCCCn1c(=O)[nH]c2ccccc2c1=O)NCc1ccc2c(c1)OCO2 | 37.2% (active)
COc1ccc(Nc2nc(-c3ccccc3)cs2)cc1 | 12.8% (active)

SMILES | activation
O=C(Nc1ccc(C2CC2(Cl)Cl)cc1)c1cccc([N+](=O)[O-])c1 (stereo unspecified) | 19.2% (active)
O=C(NC1CC1)C1=C[C@H](c2c[nH]c3ccccc23)C[C@H](OCc2ccc(CO)cc2)O1 | 22.2% (active)
Cc1cccc(N=Nc2c(O)[nH]c3ccc(F)cc23)c1 | 16.1% (active)
CCOc1ccccc1NC(=O)c1cccnc1 | 24.9% (active)
S=c1[nH]nc(-c2cc(-c3ccsc3)n[nH]2)n1-c1ccccc1 | 13.7% (active)
COCCNc1nc(-c2ccccc2)nc2c1oc1ccccc12 | 28.9% (active)
O=C(Cn1c(NCCO)nc2ccccc21)c1ccc(Cl)cc1Cl | 31.4% (active)
CN(C)c1nc(Nc2ccc(Cl)c(Cl)c2)nc(N(C)C)n1 | 23.1% (active)
Cc1ccc(NC(=O)NNC(=O)c2sccc2-n2cccc2)cc1 | 27% (active)
CSc1ccc(C#N)cc1NC(=O)c1ccc(Cl)cc1 | 18.5% (active)
O=C(Nc1cccc(Br)c1)c1ccc2snnc2c1 | 22.9% (active)
Cn1c(C(=O)NCCc2ccsc2)cc2c(=O)n(C)c3ccccc3c21 | 75.7% (active)
COc1ccc(OC)c(-c2csc(-c3cccs3)n2)c1 | 21.7% (active)
Cc1ccc(-c2nc(C#N)c(NCCCn3ccnc3)o2)cc1 | 34.4% (active)
CCOC(=O)c1nc(-c2ccc3c(c2)OCO3)[nH]c1C | 34.2% (active)
CCNC(=S)N1CCC(c2nc3cc(C)c(C)cc3[nH]2)CC1 | 21.2% (active)
CC1Cc2ccccc2N1C(=O)CSc1nnc(C2CC2)n1C (stereo unspecified) | 80.9% (active)
O=C(CSc1ccccn1)Nc1nc2c(ccc3ccccc32)s1 | 21.9% (active)
O=C(Cn1cncn1)N/N=C/c1c2ccccc2cc2ccccc12 | 13.7% (active)
Cc1nn(-c2ccccc2)c2[nH]c(C(F)(F)F)cc(=O)c12 | 25.8% (active)
CC(C)n1ncc2c(C(=O)Nc3ccc(CC#N)cc3)cc(C3CC3)nc21 | 48.4% (active)
O=C(Nc1cccc(Cl)c1)C1CCCN(c2cnccn2)C1 (stereo unspecified) | 29.6% (active)
OCCNc1nc(Nc2ccc(Cl)c(Cl)c2)nc2ccccc12 | 13.8% (active)
